D1 allo mod = allosteric modulators of human D1 dopamine receptor; hit rate 5.9% among 58,000; HEK293 D1, CRE-luciferase, dopamine EC30 potentiation; actives deviate in either direction; P21728; B-score at 10 µM; AID 641;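 active = luminescence count or its row- and column-corrected plate score outside the 99.7% band of the plate's sample wells, on either side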
CYP2C19 act = activators of human cytochrome P450 2C19. activation factor at 5 µM. P33261. 96,000 tested, under 10 active. AID 1025. recombinant CYP2C19, luciferin-H EGE luminescence; hits give high values; 0 = fully inhibited enzyme, 1 = untreated enzyme;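 active = activation factor of at least 2 at 5 µM in the primary screen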;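 note: 0 = wells with 2.5 mM tranylcypromine and 1 = vehicle-only wells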
Target sequence (P33261 whole entry, looked up): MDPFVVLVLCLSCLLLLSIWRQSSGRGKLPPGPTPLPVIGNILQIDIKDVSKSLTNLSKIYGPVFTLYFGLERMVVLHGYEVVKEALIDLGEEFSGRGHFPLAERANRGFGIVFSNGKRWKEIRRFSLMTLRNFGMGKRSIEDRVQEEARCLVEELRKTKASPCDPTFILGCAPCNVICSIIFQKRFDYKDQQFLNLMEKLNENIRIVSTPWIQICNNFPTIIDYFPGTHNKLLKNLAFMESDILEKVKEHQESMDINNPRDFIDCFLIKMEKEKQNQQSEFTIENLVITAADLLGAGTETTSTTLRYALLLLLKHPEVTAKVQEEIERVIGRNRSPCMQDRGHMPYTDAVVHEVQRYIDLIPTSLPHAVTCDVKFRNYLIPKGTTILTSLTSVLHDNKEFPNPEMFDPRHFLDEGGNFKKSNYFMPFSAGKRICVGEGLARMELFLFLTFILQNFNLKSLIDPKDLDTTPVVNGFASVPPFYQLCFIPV
hDAT+cocaine = human DAT dopamine uptake with cocaine, either direction. Q01959. B-score at 10 µM. LLC-PK1 hDAT cells, [14C]-dopamine uptake with cocaine IC80; actives deviate in either direction. hit rate 1.3% among 110,000;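 active = Z score or B-score, a plate-position-corrected score, falls beyond the plate's 99.7% confidence bounds, in either direction; inactive = both scores lie inside the 99.7% bounds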;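 note: scored against the spread of the other compound wells on the same plate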
CYP2C9 act = activators of human CYP2C9; P11712; recombinant CYP2C9, luciferin-H conversion, luminescence; hits give high values; factor 1 = untreated enzyme, 0 = blocked; activation factor at 5 µM; hit rate 1.4% among 96,000;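 active = activation factor of 2 or more for CYP2C9 at a 5 µM dose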;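 note: 0 = sulfaphenazole-blocked wells and 1 = vehicle-only wells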
CYP2C9 inhib = human CYP2C9 inhibition | P11712 | CYP2C9 Supersomes, luciferin-H conversion, luminescence | inhibition, % at 5 µM | hit rate 20% among 96,000 | AID 777;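 active = blocking of liver enzyme CYP2C9 beyond about 50% at 5 µM, limit read from the data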
CYP2C19 inhib = inhibitors of human CYP2C19; CYP2C19 Supersomes, luciferin-H EGE luminescence, 30 min; P33261; inhibition, % at 5 µM; hit rate 21% among 96,000;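 active = CYP2C19 inhibition above a set limit at 5 µM in the primary screen, cut at about 50% in these data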;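 note: plate controls were negative control wells for no effect and 2.5 mM tranylcypromine positive control for full effect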
* hit, by the source's call; nt = no result given. Only some compounds are listed: those with a hit (about 28% of all), similar ones and a draw of the others.

SMILES	D1 allo mod	CYP2C19 act	hDAT+cocaine	CYP2C9 act	CYP2C9 inhib	CYP2C19 inhib
CC(C)=CC(=O)NCc1c(Cl)cccc1-n1cccc1	nt	0.9	0.87	0.8	21	10
COc1ccc(-n2c(SCC(N)=O)nnc2-c2ccccc2F)cc1	-0.25	nt	0.15	nt	nt	nt
CC(C)(C)n1nnnc1C(c1cccs1)N1CCCc2ccccc21 (configuration not stated)	-0.12	0.6	-0.16	0.7	30	37
CC(=O)NC(CCS(C)(=O)=O)C(=O)Nc1cccc(C(C)=O)c1 (configuration not stated)	-0.018	1	0.036	1	-4	-3
O=S(=O)(Nc1ccc2c(c1)nc1n2CCOC1)c1ccccc1	0.74	1	0.013	0.8	17	2
CC(=O)n1c(Cl)c(NC(=O)CCl)c2ccccc21	nt	0.9	-1	0.9	7	15
O=C(CN1CCCc2ccccc21)NCc1ccc2c(c1)OCO2	0.59	0	0.25	0.7	30	99*
CCc1ccc(NC(=O)c2cc(C)on2)cc1	-3.1*	1	-1.4	0.8	17	0
COc1cccc(-c2nc(CS(=O)CC(=O)NCc3ccc4c(c3)OCO4)c(C)o2)c1 (configuration not stated)	-0.73	0.2	0.52	0.2	76*	77*
CC(=O)c1c(C)[nH]c(C(=O)N2CCN(c3ncccn3)CC2)c1C	-0.026	0	0.24	0.4	64*	96*
OCCNc1ncnc2ccc(Br)cc12	0.2	1.1	-0.61	1.1	-6	-14
CCOc1ccccc1N(CC(=O)NC1CCCC1)C(=O)CCCC(=O)Nc1ccccn1	-1.4	0.9	0.39	0.7	28	13
Nc1c(N(C(=O)Nc2ccc(Cl)c(Cl)c2)C2CCCC2)c(=O)[nH]c(=O)n1Cc1ccccc1	nt	1.3	nt	1.1	-5	-25
CCN=C(Nc1ccc2c(c1)OCO2)SC1CC(=O)N(c2ccc(OC)cc2)C1=O (configuration not stated)	nt	nt	-0.2	nt	nt	nt
CCC(CC)NC(=O)COC(=O)c1cccc(C)c1O	nt	0.8	0.64	1.1	-12	16
CCCCSCc1ccc(C(=O)O)o1	nt	nt	-0.26	nt	nt	nt
CCCCN(CCCC)S(=O)(=O)c1ccc(NC(=O)Cc2cccs2)cc1	nt	0.3	-0.28	0.1	89*	66*
CCn1c(CSc2nc3ccccc3s2)nnc1SCC(=O)OC(C)(C)C	nt	0.8	0.31	1.1	-9	18
COC(=O)c1ccc(C(=O)OC)c(NC(=O)CN(c2ccc3c(c2)OCO3)S(C)(=O)=O)c1	nt	0.1	0.024	0.2	76*	89*
O=C(CCCN1C(=O)c2ccccc2C1=O)NCc1ccco1	nt	nt	0.25	nt	nt	nt
CCc1c(C)nc2ncnn2c1N1CCC(C(=O)Nc2ccccc2)CC1	0.76	0.1	1.9	0.3	66*	95*
COC(=O)c1ccccc1S(=O)(=O)Nc1ccc(OC)nc1	-0.063	0.2	0.15	0.8	23	85*
O=C1CC(C(=O)Nc2ccc(C(=O)O)cc2)C(c2ccccc2)O1 (configuration not stated)	nt	1.1	-0.65	1	3	-9
O=C1Cc2ccccc2C(c2ccc(Br)cc2)N1 (configuration not stated)	nt	0	0.35	0.3	71*	100*
CCS(=O)(=O)NCc1csc(-c2ccccc2)n1	0.16	0.3	0.045	1	0	70*
COC(=O)c1sc(OC)cc1OCc1ccc(C)cc1	nt	0.5	0.033	1.1	-10	53*
O=C(Nc1nc(-c2ccc(Cl)cc2)cs1)c1cccnc1	nt	0.4	-0.0018	0.6	40	61*
Cc1ccc(S(=O)(=O)NCCOCCNS(=O)(=O)c2ccc(C)cc2)cc1	0.59	0.3	-0.51	2*	-101	68*
CC(C)(C)c1ccccc1OCCCCCNCCO	0.25	0.9	-0.39	1	-2	7
COc1ccccc1NC(=O)C1=C(C)NC(=O)NC1c1cccc(OC)c1OC (configuration not stated)	0.48	1	0.74	1.1	-13	-1

High-throughput results: PubChem BioAssay, several laboratories
